Experimental findings from PubChem BioAssay (EPA / NIEHS) are described below.

SMILES strings stand for the structures. The source holds several records for some structures; these can differ, active in one and inactive in another. Active and inactive are the calls of the source. Rule for the calls: active = hit-call score of the fitted dose curve at least 0.9, where 1 is the maximum; inactive = score below 0.9.

The nature of this test: ATG_TA_CIS: Attagene CIS-FACTORIAL HepG2 Assay for human TA Basal Promoter (AID 2282964). Conditions: HepG2 Attagene CIS-factorial TA basal promoter reporter; actives raise or lower the signal. Here is the method:
ATG_CIS is a cell-based, multiplexed-readout assay that uses HepG2, a human liver cell line, with measurements taken at 24 hours after chemical dosing in a 24-well plate.ATG_TA_CIS is one of 52 assay component(s) measured or calculated from the ATG_CIS assay. It is designed to make measurements of mRNA induction, a form of inducible reporter, as detected with fluorescence intensity signals by Reverse transcription polymerase chain reaction (RT-PCR) and Capillary electrophoresis technology.Data from the assay component ATG_TA_CIS was analyzed into 1 assay endpoint. This assay endpoint, ATG_TA_CIS, was analyzed with bidirectional fitting relative to DMSO as the negative control and baseline of activity. Using a type of inducible reporter, measures of mRNA for gain or loss-of-signal activity can be used to understand the background control at the transcription factor-level as they relate to the gene . Furthermore, this assay endpoint can be referred to as a secondary readout, because this assay has produced multiple assay endpoints where this one serves a background control function. To generalize the intended target to other relatable targets, this assay endpoint is annotated to the background measurement intended target family, where the subfamily is internal marker.
Human liver HepG2 cells are transiently transfected with multiple reporter transcription units (MRTUs) in 6-well plates using FuGene 6 reagent (Roche; 3 ml FuGene/1 mg DNA). The MRTU constructs are regulated by a cis-regulating element (promoter). […] A major difference between the CIS and TRANS system is that in CIS activities of endogenous TFs are measured, whereas the TRANS assay evaluates changes in activities of exogenous, chimeric NR-Gal4 proteins. […] At the end of 24 hour incubation, total RNA was isolated using TriZol reagent (Invitrogen). The isolated RNA is then reverse-transcribed using oligo(dT) primer and Mo-MLV reverse transcriptase (Invitrogen) with DNAse I (Ambion) treatment for 30 min. The one-tenth of the produced cDNA was amplified by PCR using Taq DNA polymerase (Invitrogen) and two reporter sequence-specific primers. The PCR products were fluorescently labeled by primer extension with 6-arboxyfluorescein (6-FAM) 5'-labeled reporter sequence-specific primer (2 min at 95 C, 20 s at 68 C and 10 min at 72 C) and these products were digested with 5U of HpaI (New England Biolabs) for 2h at 37 C. The fragments were purified using Qiaquick PCR columns (Qiagen), analyzed on an ABI 3130xL genetic analyzer (Applied Biosystems) with peak positions identified by using a set of X-rhodamine (ROX)-labeled MapMarker1000 molecular weight standards (BioVentures). The raw capillary electrophoresis data was processed using Attagraph software (Attagene).
Take `CCC(C)(NC(=O)c1cc(Cl)c(C)c(Cl)c1)C(=O)CCl` (stereo not given): the call was inactive.
For the compound `CNC(=O)Oc1cccc(N=CN(C)C)c1`, the outcome was inactive.
Still for that read-out and setting: the result for `CCC(C)Nc1c([N+](=O)[O-])cc(C(C)(C)C)cc1[N+](=O)[O-]` (stereo not given) reads “inactive”; that for `CNC(=O)CSP(=S)(OC)OC`, “inactive”; that for `CCC(C)(C)C(=O)OC1=C(c2ccc(Cl)cc2Cl)C(=O)OC12CCCCC2`, “inactive”.
As to `CNC(=O)/C=C(\C)OP(=O)(OC)OC`, the result was inactive.
As to `ClC1C(Cl)C(Cl)C(Cl)C(Cl)C1Cl` (stereo not given), the compound was called inactive.
Same read-out and setting: the result for `COP(=O)(OC)OC=C(Cl)Cl` reads “inactive”; that for `CC(C)(C)C(O)/C(=C\c1ccc(Cl)cc1Cl)n1cncn1` (stereo not given), “inactive”; that for `CC1(c2ccc(Oc3ccccc3)cc2)OC(=O)N(Nc2ccccc2)C1=O` (stereo not given), “inactive”.
As for `CN1CSC(=S)N(C)C1`, the compound was called inactive.
On the same count and under the same terms, the result for `O=C(O)CCCOc1ccc(Cl)cc1Cl` reads “inactive”; that for `CCCN(CCOc1c(Cl)cc(Cl)cc1Cl)C(=O)n1ccnc1`, “inactive”.
The same measure, in the same setting: the entry for `COc1cc(OC)nc(NC(=O)NS(=O)(=O)c2cc(NC=O)ccc2C(=O)N(C)C)n1` is “inactive”; for `CCc1ccc(C(=O)NN(C(=O)c2cc(C)cc(C)c2)C(C)(C)C)cc1` it is “inactive”.
On the same count and under the same terms, the entry for `O=S1OCC2C(CO1)C1(Cl)C(Cl)=C(Cl)C2(Cl)C1(Cl)Cl` (stereo not given) is “inactive”.
Turning to `CCOCN(C(=O)CCl)c1c(C)cccc1CC`, the result was inactive.
Still for that read-out and setting: the result for `O=[N+]([O-])c1c(Cl)c(Cl)c(Cl)c(Cl)c1Cl` reads “inactive”.
As for `Oc1ccc(Cl)cc1Cc1ccccc1`, the result was inactive and the AC50 is 17.5 µM (active).
Regarding `Cc1[nH]c(=O)n(C(C)(C)C)c(=O)c1Cl`, the call was inactive.
With `Oc1cc(Cl)ccc1Oc1ccc(Cl)cc1Cl`, the compound was classed as inactive and the AC50 is 17.4 µM (active).
As for `CCOc1nc(NC)nc(NC(=O)NS(=O)(=O)c2ccccc2C(=O)OC)n1`, the compound was called inactive.
On the same count and under the same terms, the entry for `CCCN(CCC)c1c([N+](=O)[O-])cc(C(F)(F)F)cc1[N+](=O)[O-]` is “inactive”; for `COP(=S)(OC)Oc1ccc([N+](=O)[O-])cc1` it is “inactive”.
As to `OCCOc1ccccc1`, the result was inactive.
`CC(C)OC(=O)Nc1cccc(Cl)c1`: the result was inactive.
Still for that read-out and setting: the entry for `C#CCN1C(=O)COc2cc(F)c(N3C(=O)C4=C(CCCC4)C3=O)cc21` is “inactive”; for `O=C(Nc1ccccc1)Nc1cnns1` it is “inactive”; for `COc1nn(CSP(=S)(OC)OC)c(=O)s1` it is “inactive”.
As for `Cc1cc(C)nc(NC(=O)NS(=O)(=O)c2ccccc2C(=O)OC2COC2)n1`, the result was inactive.
Same read-out and setting: the entry for `CCS(=O)(=O)c1cccnc1S(=O)(=O)NC(=O)Nc1nc(OC)cc(OC)n1` is “inactive”.
The same measure, in the same setting: the entry for `CCN(CC)C(=O)SCc1ccc(Cl)cc1` is “inactive”; for `COC(=O)c1ccccc1S(=O)(=O)NC(=O)N(C)c1nc(C)nc(OC)n1` it is “inactive”.
The same measure, in the same setting: the result for `[2H]C1([2H])[n+]2ccccc2-c2cccc[n+]2C1([2H])[2H]` reads “inactive”; that for `CC(C)N(C(=O)COc1nnc(C(F)(F)F)s1)c1ccc(F)cc1`, “inactive”; that for `C[C@H]1[C@H](c2ccc(Cl)cc2)SC(=O)N1C(=O)NC1CCCCC1`, “inactive”.
On to `O=C1c2ccccc2C(=O)N1SC(Cl)(Cl)Cl`, for which the compound was called inactive.
As to `N#Cc1c(Cl)c(Cl)c(Cl)c(C#N)c1Cl`, the call was inactive.

One may read the AC50 as the concentration at which the activity in the assay is half-maximal.
